Assay results: PubChem BioAssay (Tox21)
Inconclusive results are not listed. A number with no mark means an inactive call. Activity calls are given as the source filed them. Unless noted, the call rests on the fitted dose curve.

Assay: qHTS assay to identify small molecule agonists of the hypoxia (HIF-1) signaling pathway - cell viability counter screen (AID 1224844); further: nearly all actives have a fitted effect of over 50% in size; further: potency means the concentration at half of the fitted maximal effect
Settings: HRE-bla ME-180 viability, CellTiter-Glo luminescence, 17 h; series mostly up to 76.8 µM; activity change, negative = cytotoxicity: at the top concentration
Outline: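 Cells (HRE-bla ME-180, 2,000 per well) sat 5 hrs at 37C, got compound for 17 hrs, were read for CCF4-AM FRET, and were finally lysed with CellTiter-Glo for a 30 min room-temperature luminescence read.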
On the % scale 0 is the no-effect control and ±100 the full control effect.

Row | Structure (SMILES) | Potency | activity change, negative = cytotoxicity
1 | COc1cc(/C=C/C(=O)CC(=O)/C=C/c2ccc(O)c(OC)c2)ccc1O | 39.2 µM (active) | 
2 | CC/C=C\C/C=C\C/C=C\CCCCCCCC(=O)OC |  | -18.9%
3 | O=[N+]([O-])c1ccc(CO)cc1 |  | -15.2%
4 | N#Cc1nc(Cl)c(Cl)c(Cl)c1Cl | 34.7 µM (active) | 
5 | CC(C)(C)c1ccc(OC2CCCCC2O)cc1 (stereo not drawn) |  | 5.76%
6 | C=CC(C)(C)O |  | 9.19%
7 | S=C1NC=NC2N=CNC12 (stereo not drawn) |  | -20.1%
8 | CCSCC |  | -19.8%
9 | Cc1cc(C)c(O)c(C(C)(C)C)c1 |  | -15.9%
10 | CC(=O)CC(N)=O |  | 8.32%
11 | CCCCCCCCOC(=O)c1cc(O)c(O)c(O)c1 |  | -8.64%
12 | CC(C)=NNC(N)=S |  | -30%
13 | O=C(O)CN(CCCN(CC(=O)O)CC(=O)O)CC(=O)O |  | -18% [at 15.8 µM]
14 | CCOC=C(C(=O)OCC)C(=O)OCC |  | -8.43%
15 | Nc1cc([N+](=O)[O-])cc(Cl)c1O |  | -0.124%
16 | CC1(C)[C@H]2CC[C@]1(C)C(=O)C2 |  | 0.773%
17 | O[Si](c1ccccc1)(c1ccccc1)c1ccccc1 |  | 3.79%
18 | CCC(O)CO (stereo not drawn) |  | 6.39%
19 | c1ccc2cc3c4ccccc4c4ccccc4c3cc2c1 | 22 µM (active) | 
20 | Cn1ccnc1 |  | 11.7%
21 | Cc1cccc(C)c1C |  | 4.42%
22 | NC(=O)c1ccccc1Cl |  | 5.56%
23 | C/C=C/C(=O)C1=C(C)C=CCC1(C)C |  | -1.02%
24 | O=C1C=CC(=O)N1c1cccc(N2C(=O)C=CC2=O)c1 | 11 µM (active) | 
25 | CCC1(C)C(=O)N(Cl)C(=O)N1Cl (stereo not drawn) |  | 0.631%
26 | CC(C)(C)c1cc(CCC(=O)OCCSCCOC(=O)CCc2cc(C(C)(C)C)c(O)c(C(C)(C)C)c2)cc(C(C)(C)C)c1O |  | 19.9% [at 35.3 µM]
27 | CCCCCCCCCCCCS(=O)(=O)Cl |  | -3.11% [at 15.8 µM]
28 | CC(C)c1ccc2sc3ccccc3c(=O)c2c1 |  | 8.2%

Assay: qHTS assay to identify small molecule agonists of H2AX (AID 1224845; active means well fitted activation curve with a large enough effect in the signal ratio in the repeat runs, not every such curve was filed as active; the % refers to the signal ratio)
Settings: CHO-K1 phospho-H2AX Ser139 HTRF, 3 h; series mostly up to 154 µM; activation (H2AX phosphorylation): at the top concentration
Outline: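 Phospho-H2AX Ser139 measured by HTRF (ex 320 nm; em 665 and 620 nm) after 24 hr antibody incubation. Compounds, 15 concentrations, 0.76% DMSO, were applied to CHO-K1 cells for 3hr at 37C before lysis.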

Row | Structure (SMILES) | activation (H2AX phosphorylation)
29 | CCCCCCCCCCCCCCCCCCNC(=O)OC1CCN(C(=O)OC[C@H](COC(=O)N(Cc2cccc[n+]2CC)C(=O)c2ccccc2OC)OC)CC1 | -9.53% [at 70.9 µM]
30 | O=[N+]([O-])c1ccc(CO)cc1 | -1.36%
31 | CC(C)(C)c1ccc(OC2CCCCC2O)cc1 (stereo not drawn) | 2.37%
32 | C=CC(C)(C)O | -2.82%
33 | Cc1cc(C)c(O)c(C(C)(C)C)c1 | 1.39%
34 | O=C(O)CN(CCCN(CC(=O)O)CC(=O)O)CC(=O)O | 1.1% [at 31.6 µM]
35 | CCOC=C(C(=O)OCC)C(=O)OCC | -2.3%
36 | CC1(C)[C@H]2CC[C@]1(C)C(=O)C2 | -2.48%
37 | O[Si](c1ccccc1)(c1ccccc1)c1ccccc1 | -3.63%
38 | CCC(O)CO (stereo not drawn) | -2.61%
39 | Cn1ccnc1 | -5.99%
40 | Cc1cccc(C)c1C | -1.69%
41 | NC(=O)c1ccccc1Cl | -0.0099%
42 | C/C=C/C(=O)C1=C(C)C=CCC1(C)C | -5.31%
43 | O=C1C=CC(=O)N1c1cccc(N2C(=O)C=CC2=O)c1 | -7.53%
44 | CCC1(C)C(=O)N(Cl)C(=O)N1Cl (stereo not drawn) | 5.36%
45 | CC(C)(C)c1cc(CCC(=O)OCCSCCOC(=O)CCc2cc(C(C)(C)C)c(O)c(C(C)(C)C)c2)cc(C(C)(C)C)c1O | -3.31% [at 70.9 µM]
46 | CCCCCCCCCCCCS(=O)(=O)Cl | 0.0057% [at 31.6 µM]
47 | CCOc1nc(F)cc2nc(S(=O)(=O)Nc3c(Cl)cccc3C(=O)OC)nn12 | 0.797%
48 | CC(C)c1ccc2sc3ccccc3c(=O)c2c1 | -4.26%
